The results in this text go back to PubChem BioAssay (NCI).

Compounds without any hit were thinned out: in the full panel of roughly 83,000, 20% have a hit.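 A percent growth of 40 corresponds to 60% growth inhibition; 0 means no net growth; -100 means all cells died. Active threshold: below 10.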 Unmarked numbers belong to inactive results. Calls of active or inactive are those of the source.

What all share (assay): NCI-60 one-dose screen, 48 h (100 = growth as untreated, 0 = no growth, -100 = all killed)
What all share (details): 10 µM unless noted

In test [1] the test system is NCI-H23 lung.
Test [2] deals with NCI-H226 lung.
Test [3] has as its system NCI-H322M lung.
The subject of test [4] is HOP-62 NSCLC.
In test [5] the test system is NCI-H460 lung.
Test [6] relates to NCI-H522 lung.
For test [7], the system named is A549/ATCC NSCLC.
The subject of test [8] is 786-0 renal.
Test [9] relates to COLO 205 colon.
The test system of test [10] is DU-145 prostate.
Test [11] concerns K-562 leukemia.
Test [12] deals with MALME-3M melanoma.
The subject of test [13] is MDA-MB-231 breast.
Test [14] concerns RXF 393 renal.
In test [15] the test system is SF-268 CNS.
Test [16] concerns SF-295 CNS.
Test [17] relates to SF-539 CNS.
Test [18] deals with UACC-257 melanoma.
Test [19] concerns M14 melanoma.
Test [20] concerns HCT-15 colon.

Consider `O=C(CCc1nnc(Cn2ccnc2)o1)c1nc2ccccc2[nH]1`, for which the growth is 102% in test [1]; 115% in test [2]; 92.9% in test [3]; 102% in test [4]; 116% in [5]; 98.4% in test [6]. In addition, the growth was 103% in [7]; 105% in test [8]; 119% in [9]; 108% in test [10]; 101% in test [11]; 77.8% in [12]. Also, the growth in test [13] was 89.7%; in test [14], 124%; in test [15], 111%; in [16], 111%; in test [17], 100%; in [18], 114%. In test [19], the growth was 105%.
With `Nc1c2ccccc2nc2ccccc12` (tested in a mixture with another compound), the growth was 19.2% in [1]; 11% in test [2]; 29.8% in test [3]; 25.8% in [4]; 4.41% (active) in test [5]; -22.3% (active) in test [6]. Also, the growth in test [7] was 4.37% (active); in [8], 32.5%; in test [9], 2.36% (active); in test [10], 19.4%; in [11], 15.3%; in test [12], 27%. Besides, the growth in test [13] was 15.9%; in test [14], -2.81% (active); in [15], 19.2%; in [16], 24.4%; in [17] it was 27.5%; in [18], -11.3% (active). Besides, the values for the growth in test [19] and in test [20] were 17.1% and 14.7%, respectively.
As to `COc1ccc2c(c1)C(=O)/C(=C/c1ccc([N+](=O)[O-])s1)O2`, the growth was 7.22% (active) in test [1]; 60% in test [2]; 11.4% in [3]; 35.2% in [4]; -3.34% (active) in test [5]; -86.4% (active) in test [6]. The growth in test [7] is 8.34% (active); in test [8], 28.1%; in test [9], -64.7% (active); in test [10], 43.8%; in test [11], 3.01% (active); in test [12], -46.3% (active). The growth in test [13] was -71.1% (active); in test [14] it was -63% (active); in test [15], -72.7% (active); in test [16], 5.53% (active); in test [17] it was -46.2% (active); in [18], -0.975% (active). Further, the growth in test [19] is -20.6% (active).
On to `Nc1ncc(-c2cnn(C3CCNCC3)c2)cc1-c1nc2cc(Cl)ccc2o1`, for which the growth was -61.7% (active) in test [1]; -63.3% (active) in [2]; -59.1% (active) in [3]; -98.1% (active) in test [4]; -100% (active) in test [5]; -87.6% (active) in test [6]. For the same compound, the growth in test [7] is -100% (active); in test [8], -100% (active); in test [9] it was -100% (active); in test [10], -100% (active); in test [11], -100% (active); in [12] it was -92.5% (active). Besides, the growth in [13] was -91.7% (active); in [14], -96.4% (active); in [15], -83.4% (active); in [16], -78.7% (active); in test [17], -100% (active); in test [18], -93.3% (active). Also, the growth in [19] was -100% (active).
For the compound `Cc1ccc2c(c1)O/C(=C\c1ccc([N+](=O)[O-])o1)C2=O`, the growth was 56.2% in test [1]; 78.9% in [2]; 68.6% in test [3]; 69.6% in test [4]; 25.4% in test [5]; -66% (active) in [6]. Further, the growth in [7] is 55.4%; in test [8] it was 5.37% (active); in test [9] it was -41.8% (active); in test [10] it was -1.53% (active); in test [11], 2.06% (active); in test [12], -10.5% (active). Also, the growth in test [13] was 48.4%; in test [14], -23.5% (active); in test [15], 29.3%; in test [16], 94.3%; in [17], 44.5%; in test [18], 68.3%. Moreover, the growth in test [19] was 55.8%.
As for `COc1cc(C2CC(=O)Nc3c2cc(Br)c2ccccc32)cc(Br)c1OC` (stereo not given), the growth in test [1] was 58.8%; in test [2] it was 27.1%; in test [3] it was 40.7%; in test [4], 24%; in test [5], 10.9%; in test [6], 21.3%. The growth is 3.52% (active) in [7]; 0.846% (active) in test [8]; 37.1% in [9]; 64.7% in test [10]; 20.2% in test [11]; 39.9% in test [12]. For the same compound, the growth was 28% in test [13]; 35.8% in [14]; 55.4% in test [15]; -31.3% (active) in test [16]; 74.4% in test [17]; 73.4% in test [18]. Also, in test [19], the growth is 48.2%.
On to `O=C(/C=C/c1cccnc1)/C=C/c1cccnc1`, for which the growth was -5.04% (active) in [1]; 2.94% (active) in test [2]; 122% in [3]; 98.9% in test [4]; 18.5% in [5]; -91.2% (active) in test [6]. In addition, the growth was 6.27% (active) in test [7]; 5.1% (active) in [8]; -84.8% (active) in test [9]; -29.6% (active) in test [10]; -15.2% (active) in test [11]; -8.19% (active) in test [12]. Moreover, the growth in test [13] was 20.4%; in test [14] it was -84.9% (active); in test [15] it was -64% (active); in test [16] it was 41.6%; in [17] it was -46.1% (active); in [18], 31.2%. In addition, the results for the growth in test [19] and in [20] were -47.3% (active) and -9.07% (active), respectively.
As to `CC(CCC(=O)O)(NC(=O)c1ccc([N+](=O)[O-])cc1)C(=O)O` (stereo not given), the growth in test [1] was 98.4%; in [2] it was 111%; in [3] it was 107%; in [4] it was 92.8%; in [5], 107%; in test [6] it was 106%. Also, the growth is 107% in test [7]; 105% in test [8]; 107% in [9]; 104% in test [10]; 99% in test [11]; 106% in test [12]. Further, the growth in test [13] is 113%; in test [14], 115%; in test [15], 104%; in [16] it was 106%; in test [17], 105%; in test [18], 99.4%. The growth is 102% in [19] and 113% in [20].
